Assay results: the supplement of paper PMC12632987

B1: FBXL12_hotspot_59_73 (protein)
chain: MVEVVIRGPLEQAIEQALALLKAAAELIVKHEGTEKQERLVSIFISTLRELYRLAAEAGDEEAIEEADKIVKELMEKVDPETAAKLKAEREAIKKELAAA
B2: FBXL12_hotspot_59_75 (protein)
chain: MLEIRVSAHPDESLEAIKRTVEYAIEMIKELIKRGRIEDAKAAIRSVTRSVTEIVIRKGNEELAEHFLELLEELKEIANEEVKKVIEEAMEEFRERVAAA
B3: FBXL12_hotspot_59_74 (protein)
chain: MLEIRVSAHPDESTEQIKNTIRYAVEMIKELIERGLIEDAIAAIRSLGRSVTEIVIRRKNEEVYNFFLELLEELKEIANPEVKKVIDEVIKEFKERVKKA
B4: FBXL12_hotspot_67_86 (protein)
chain: MLRLLVIRIRAETVEEARRSLALAEAYVRAARARGWRVLVVAWAATPEVAALFRERLAELEREYGARTVLIEDRENGEEELARTTARLKAELLAEMDEEE
B5: FBXL12_hotspot_59_82 (protein)
chain: MVTVRVRGPLEQALAQALALLRAATALLAELADSPKRPKLLEIYKAVLREAVRLATEAGDEEALAEIERLLAEARAAVSPEDAAELEEAYAEARREAAAA
B6: FBXL12_hotspot_59_77 (protein)
chain: MRRIIISGPSEQRIRNLREFSDALIELIDKHKGTPEAERLEEMLVGLFEESLKIAKEEKDVELLKELKKLVEEAIPHVSPEYAERLKKILEEIEKELAEL
B7: FBXL12_hotspot_59_84 (protein)
chain: MRKVVIRGPPEQALANALALLRAAVELLKEHAGSELAPRILEFFLSTLKEAVRAAIALGDEEALEEIERLVEEAQEAVDEEDARRLREALERAREEAEAA
B8: FBXL12_hotspot_59_83 (protein)
chain: MIEVRVRGPVEEALRRALELLRAARELLKKHKDSPLYPRILEIFESALREAVRLAVEAGDEEALREAEEIVEEAEKVVSPEDAERLREALERAKREAEEE
B9: FBXL12_hotspot_59_79 (protein)
chain: MRRIIVRGEPEQVIKQTRALADALIALIDEHRGTPEQARLEDMLVGLFEETIKYAKEIGDVELLETIVELADRALPHVSPEYQKRIEELRKEALEAIKKL
B10: FBXL12_hotspot_59_78 (protein)
chain: MRRIIISGEPEQRIKNLKELSDALIELIDKHKGTPEAERLEEMLVGLFEEALEQAKKEKDLELLETLKKEIEKAKPHVSPEYAEKLEELLKEVEKEIAEL
B11: FBXL12_hotspot_59_85 (protein)
chain: MRVVIVRGPVEEAARRITELLEAIAELLREIPQDERAERLVEIALSLLEEAVRLVEEGLDEELARRVIEAAERAAEEATPEQAERLNEAIERLREAIERR
B12: FBXL12_hotspot_59_76 (protein)
chain: MRRIILRGPPEQRRANLVAYSDALIKLIKEHKGTPEAERLEEMLVGLFEEALRQAEAERDRALLETLAEQVKKAIPFVSPEYAKRLEEILERIERALAEL
B13: FBXL12_hotspot_59_72 (protein)
chain: MRRVVVRGPPEQALAQALALLEALLALLVEHEGTPDEPRLLELLESTYRELLRTARALGDAAAIERARAAIEAAKARLSPATAARLAEAVARAEAEVEAE
B14: FBXL12_hotspot_59_80 (protein)
chain: MRVIRISGEPEQRIRQFELYSDALIELIKEHKGTPEAERLEEMLVGLFKYMLEVAKKEKNVELLETLVKQARKALPHVSPEYAKELEKIIKEAEKAIAEL
B15: FBXL12_hotspot_59_81 (protein)
chain: MRRIIIRGEPEQRLRQFEALAKALIELIKEHKGTPEAERLEEMLVGLFEEALKYAKEEKDVELLEALIKLAKEALPYVSPEYQKRLEKIIEEAEKAIKEF
B16: FBXL12_hotspot_109_4 (protein)
chain: MTRILVGAATTPEAARHTFSTIVEIAKGLKDEEVIAVLVVLDDPEMRAIAERAAEELRALGAEVRLEVAPTLEALEAARARLLAEAEAEADARDAAAAAA

Biological target: T1, FBXL12, Q9NXK8
T1 chain: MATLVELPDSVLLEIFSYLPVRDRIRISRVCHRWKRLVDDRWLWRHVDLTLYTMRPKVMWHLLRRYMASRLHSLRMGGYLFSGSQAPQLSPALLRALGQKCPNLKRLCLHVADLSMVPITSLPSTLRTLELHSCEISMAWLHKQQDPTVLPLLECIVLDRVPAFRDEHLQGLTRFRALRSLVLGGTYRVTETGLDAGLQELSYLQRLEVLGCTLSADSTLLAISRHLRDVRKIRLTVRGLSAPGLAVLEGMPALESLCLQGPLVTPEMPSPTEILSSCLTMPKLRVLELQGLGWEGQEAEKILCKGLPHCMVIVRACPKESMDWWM
Test: median log2 fold change of GCK-ALFA target abundance (FLAG IP / Myc IP barcode read proportion) (log2 ratio); each designed protein is fused to an ALFA-tag nanobody in HEK293 cells to bring the named protein to FLAG-tagged glucokinase (GCK); Myc marks an untargeted standard; higher = target protein stabilised (more abundant)
Conditions: target protein: 3xFLAG-MCP-GCK-ALFA reporter; HEK293 landing pad (RPLP)
How it was run: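 Sequencing of reverse-transcribed, amplified circular RNA barcodes from anti-FLAG and anti-Myc immunoprecipitates provided the readout for an ALFA-nanobody-fused binder library recombined into HEK293 landing-pad cells. Those cells were induced with 2 μg mL^−1 doxycycline, transfected with a plasmid expressing a FLAG-tagged target and a Myc-tagged standard, and lysed after 48 h. Target abundance is the per-binder median log2 ratio of FLAG to Myc barcode read proportions. Only barcodes at a proportion of ≥10^−7 in both replicates and binders with ≥3 barcodes per replicate were kept, with a 10^−6 pseudocount added before the two replicates were pooled.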

| Binder | median log2 fold change |
| --- | --- |
| B1 | -0.363 |
| B2 | -0.31 |
| B3 | 0.185 |
| B4 | -0.304 |
| B5 | -0.218 |
| B6 | 0.0852 |
| B7 | -0.544 |
| B8 | -0.0926 |
| B9 | -0.207 |
| B10 | 0.0323 |
| B11 | -0.444 |
| B12 | -0.366 |
| B13 | -0.077 |
| B14 | -0.4 |
| B15 | -0.417 |
| B16 | -0.542 |
